GLP-1R inv ag – inverse agonists of human GLP-1 receptor | Potency, µM (series often up to 38.3 µM), without a hit: at the top dose activity change, negative = inhibition, hits mostly inhibitors | 1.6% of 410,000 active | HEK293 GLP-1R CRE-luciferase, luminescence, 24 h; GLP-1R form is constitutively active | P43220; further: potency means the concentration at half of the fitted maximal effect; on the % scale 0 is the no-effect control and ±100 the full control effect; nearly all actives have a fitted effect of over 55% in size
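qHTS in 1536-well format: reporter HEK293 cells expressing constitutive GLP-1R activity in DMEM + 10% Nu serum, 24 hr with compounds at 37 deg C, luminescence read after 12 min with detection reagent.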
GLP-1R agonist – activates the human GLP-1 receptor; HEK293 GLP-1R CRE-luciferase, luminescence, 4-6 h; cells express a hypersensitive GLP-1R form; 0.007% of 380,000 active; Potency, µM (top dose mostly 45.6 µM), without a hit: at the highest dose activation, actives largely listed as activators; P43220; further: potency means the concentration at half of the fitted maximal effect; % of control where 0% means no effect
D3 ag – D3 dopamine receptor (human) agonism; P35462; 0.58% of 410,000 active; D3R DiscoveRx beta-arrestin cells, luminescence, 90 min; AID 652048; max activation, %; in the data active means max activation above about 30%; further: 0% is about no effect
Target sequence (P35462 whole entry, looked up): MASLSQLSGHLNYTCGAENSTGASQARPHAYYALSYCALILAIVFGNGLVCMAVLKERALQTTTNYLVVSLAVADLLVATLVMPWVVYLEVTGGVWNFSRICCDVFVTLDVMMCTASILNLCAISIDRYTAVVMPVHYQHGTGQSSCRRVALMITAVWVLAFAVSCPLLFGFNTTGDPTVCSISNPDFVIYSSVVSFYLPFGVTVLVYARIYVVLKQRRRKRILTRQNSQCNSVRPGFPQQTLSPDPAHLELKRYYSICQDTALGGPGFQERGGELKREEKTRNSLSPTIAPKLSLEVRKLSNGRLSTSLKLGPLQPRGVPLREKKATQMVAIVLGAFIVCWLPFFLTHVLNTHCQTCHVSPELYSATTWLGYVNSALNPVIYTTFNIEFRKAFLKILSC
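Cells at 1500/well, incubated overnight, then treated with pinned compounds (dopamine as control) for 90 min at 37 degrees C. DiscoveRx reagent added for 30 - 60 minutes at room temperature; luminescence read.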
DRD3 antagonist – blocks the human D3 dopamine receptor; AID 652054; P35462; max response, negative = inhibition, %; 2.5% of 360,000 active; D3R cells, DiscoveRx beta-arrestin luminescence, antagonist mode; active compounds read low; in the data active means max response below about -50%; inconclusive means no clear call, values can overlap the other calls; further: on the % scale 0 is the no-effect control and ±100 the full control effect
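Cells expressing the human receptor were seeded at 1500 cells/well, incubated overnight at 37 degrees C in 5% CO2, then exposed to library compounds with dopamine controls for 90 minutes at 37 degrees C before luminescent detection.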
* marks the source's active call; other numbers are inactive results; ? = inconclusive; . = no result shown; ! = a repeat was not active; [ ] = remark or other dose. Shown are actives, neighbours in structure and some others; about 4.3% of the full set was active somewhere. Unless noted, the call rests on the fitted dose curve; in most records, active means well fitted curve in the direction sought with a large enough effect; inconclusive means small, poorly fitted or top-dose-only effect, or another doubt; inactive means no such curve, though single readings can be large; an effect the other way counts as inactive or inconclusive.

SMILES	GLP-1R inv ag	GLP-1R agonist	D3 ag	DRD3 antagonist
COc1ccc(OC)c(NC(=O)C2(C)CCN2Cc2ccccc2OC(F)F)c1 (centres undefined)	?	28%	92*	43
CCOc1ccccc1N(CC)C(=O)c1cc2c(=O)n(CC)c3ccccc3c2s1	10µM*	-1%	-7	.
CC/C(=C(\c1ccccc1)c1ccc(OCCN(C)C)cc1)c1ccccc1	?	-2%	-56	-73*!
COc1ccc2c(c1)-c1nc(NC(=O)c3cc(OC)c(OC)c(OC)c3)sc1CC2	10µM*	.	9	.
CCC1CCCCN1C(=O)CSc1n[nH]c(-c2ccccc2)n1 (centres undefined)	11%	.	0	.
c1ccc(CN2CCN(c3ncnc4c3cnn4-c3ccccc3)CC2)cc1	-19%	.	3	.
CCNC(=O)C1CCN(c2nnc(C)c3c(C)n(-c4ccc(OC)cc4)nc23)CC1	29%	.	4	.
COc1cccc(CN(C)CC(=O)Nc2cc(S(=O)(=O)N3CCCC3)ccc2Cl)c1OC	7.9µM*	0%	1	43
CC(=O)Nc1ccc(SC[C@H](C)CN2CC[C@H](C(C)(C)C)CCC2=O)cc1	10µM*	4%	7	28
O=C(N[C@@H]1CCC(=O)N(CC[C@H](Sc2ccc(Br)cc2)c2ccccc2)CC1)OCc1ccccc1	?	8%	-25	?
CCn1cc2nc(SCC(=O)Nc3ccc(OC)cc3OC)n(Cc3ccc(Cl)cc3)c(=O)c2n1	?	2%	-4	.
CCCCN1C(=O)CN(C2CCCCCC2)C(=O)C1c1ccc(OCCC)c(OC)c1 (centres undefined)	12%	.	13	.
O=C(Nc1nc2ccccc2[nH]1)c1cccc(F)c1	?	1%	-1	-9
O=C(c1ccccc1)c1ccc(OCCO)cc1	37%	21%	2	7
C=CCn1c2ccccc2c(=O)c2cc(C#Cc3cc(OC)cc(OC)c3)ccc21	18%	1%	50*	51
COc1ccc(CC(N)c2csc(Nc3cccc(OC)n3)n2)cc1 (centres undefined)	?	3%	-13	-83*
Cc1ccc(SCCOCCN2CC(C)OC(C)C2)cc1 (centres undefined)	-49%	7%	-17	-6
CC(NC(=O)CSc1nc2sc3c(c2c(=O)n1-c1ccccc1)CCCC3)c1ccccc1 (centres undefined)	8.9µM*	0%	-19	-8
Cc1cc(C(=O)CSc2nc(N)cc(N)n2)c(C)n1CCc1ccc(F)cc1	5.6µM*	2%	0	40
CCOC(=O)c1c(C)[nH]c(C)c1C(=O)CSc1nc2ccccc2c(=O)n1-c1ccc(CC)cc1	10µM*	9%	15	27
CC(C)C[C@H]1CNC(=S)N1CC1CCN(CC2CCCC2)CC1	6%	0%	-45	?
Cc1noc(C)c1COc1ccccc1C(=O)N(C)CC(=O)Nc1ccc(Cl)c(Cl)c1	10µM*	1%	2	25
C[C@H]1C[C@H]2[C@@H]3CCC4=CC(=O)C=C[C@]4(C)[C@H]3C(=O)C[C@]2(C)[C@@]1(O)C(=O)CO	.	.	1	.
O=C(Nc1cc(F)ccc1F)N1CCC(CN2CCOCC2)CC1	-14%	.	-8	.
CCCCN1C2=NCCCN2c2ccccc21	5%	-5%	-9	?
SMILES	GLP-1R inv ag	GLP-1R agonist	D3 ag	DRD3 antagonist
CC(C)(C=O)Cc1cc(C(C)(C)C)c(O)c(C(C)(C)C)c1	11µM*	4%	23	50
CCCCN(CC)CCNC(=O)C1CCN(c2nnc(C)c3c(C)n(-c4ccc(C)cc4)nc23)CC1	10µM*	.	-28	.
COc1ccc(C2C(=O)N(C3CCCCC3)CC(=O)N2CCc2ccc(OC)c(OC)c2)cc1 (centres undefined)	6%	.	-24	.
O=C(CCS(=O)(=O)c1cccc2nonc12)Nc1c(F)cccc1F	15%	.	1	.
COc1ccc2nc3sc(C(=O)N4CCN(c5ccccc5)CC4)cc3cc2c1	8%	-2%	0	.
CCNCCNc1ccc(Cl)cc1[N+](=O)[O-]	?	-9%	-11	-75*
COc1ccc(SCC(=O)c2cc(C)c(OC(=S)N(C)C)c(C)c2)cc1	?	0%	0	-51*
COc1ccc(NC(=O)CCOc2ccc(C)cc2)cc1S(=O)(=O)N1CCCCC1	7.1µM*	-4%	-12	21
CCc1nc2c(OCc3ccc(Cl)cc3)cccn2c1N(C)C(=O)C1CC1	?	8%	-11	-5
C(=C\c1ccccc1)/CN1CCN(C(c2cccs2)c2nnnn2-c2ccc3c(c2)OCCO3)CC1 (centres undefined)	?	1%	-19	-79*
Cc1ccc(CNC(=O)c2cc(Sc3ccc(F)cc3F)nc3ccccc23)cc1	-2%	.	-8	.
Cc1cccnc1C(NC(=O)C1CCN(CCCc2ccccc2)CC1)c1ccc(Cl)cc1 (centres undefined)	?	3%	-16	-78*
CCCCCC(=O)Nc1cccc(C2=NOC3(C2)C[C@@H](C(N)=O)N(C(=O)c2cc([N+](=O)[O-])cc([N+](=O)[O-])c2)C3)c1 (some centres undefined)	10%	0%	14	25
C[C@H](CO)N1C[C@H](C)[C@@H](CN(C)C(=O)Nc2ccc(C(F)(F)F)cc2)Oc2c(NC(=O)Nc3ccc(C(F)(F)F)cc3)cccc2C1=O	11µM*	-11%	-13	14
Cc1ccc(NC(=O)CSc2ccccc2)cc1S(=O)(=O)N1CCCCC1	7.9µM*	0%	-10	-20
CCOc1ccccc1CNC(=O)C1CCN(S(=O)(=O)c2ccc3c(ccn3C)c2)CC1	6%	.	3	.
Cc1ccc(CNC(=O)CCCc2nnc3n(CC(C)C)c(=O)c4sccc4n23)cc1	1%	.	-5	.
Cc1cccn2c(Nc3ccc4c(c3)OCCO4)c(-c3ccc(Br)o3)nc12	?	.	44*	.
CCOC(=O)C1(CCOc2ccccc2)CCN(Cc2ccc(O)c(Cl)c2)CC1	?	7%	-17	-69*
O=C(C[C@H]1C/C=C\CC[C@@H](Cc2ccc(F)cc2)C(=O)OC[C@H]2CCCN2C1=O)N[C@H](CO)Cc1ccccc1	-1%	4%	32*	-8
Cc1ccc2nc3n(c(=O)c2c1)CCCCC3	1%	8%	3	-11
O=C(/C=C/c1cccc2ccccc12)c1ccncc1	8.9µM*	-35%	2	4
CC(C)c1ccc(C(=O)Nc2ccc(-c3nc4ccccc4s3)c(Cl)c2)cc1	-4%	.	27	.
COc1ccc(-c2ccc(/C=N/NC(=O)Cc3nnc(N)s3)o2)cc1Cl	11µM*	-4%	3	9
Cc1nn(Cc2ccc([N+](=O)[O-])cc2)c(=O)n1-c1ccc(F)cc1	10%	7%	12	-7
O=c1cc(CSc2ccc(Cl)cc2)nc(-c2ccccn2)[nH]1	?	7%	-13	-53*

High-throughput results as filed in PubChem BioAssay.
